Data on 3 compounds can be found in PubChem BioAssay (NCATS).

Results filed as inconclusive are left out. Activity calls are given as the source filed them. Unless noted, calls follow the shape of the dose curve; as a rule, active = well fitted curve in the direction sought with a large enough effect; inconclusive = small, poorly fitted or top-dose-only effect, or another doubt; inactive = no such curve, though single readings can be large; an effect the other way counts as inactive or inconclusive.

Test [1] deals with Calcium and integrin-binding protein 1 (Homo sapiens) (UniProt Q99828). Nature of the test: Primary qHTS for Identification of Calcium Integrin Binding Protein 1 (CIB1) Competitor (AID 1508620).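 Also: GST tagged CIB1 binding a fluorescein labelled alphaIIb integrin peptide tracer; top concentration of the series differs between compounds.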 The method, boiled down:
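Fluorescence polarization competition: CIB1-GST (1 uM final) preincubated with compound 15 min at room temperature, then FITC-labeled alphaIIb peptide (100 nM final) added for another 15 min. Polarization read at Ex 480/Em 540.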

Test [2] in a line: Primary qHTS for small molecule stabilizers of the endoplasmic reticulum resident proteome: Secreted ER Calcium Modulated Protein (SERCaMP) assay (AID 1508630). Summed up:
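The SH-SY5Y reporter protocol was run at 3 concentrations up to 38.3 uM (primary) or 11 concentrations (follow-up): 16 h compound, 100 nM thapsigargin for 4 h, then extracellular luciferase luminescence.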

Test [3] in a line: Primary qHTS for inhibitors of nuclear receptor binding SET domain protein 2 (NSD2) in an isogenic RCH-ACV NSD2 p.E1099K mutant (9B) (AID 1645876). Also: nearly all actives have a fitted effect of over 70% in size.
Test [4] is described as follows: Primary qHTS for inhibitors of nuclear receptor binding SET domain protein 2 (NSD2) in an RCH-ACV wild type WT cells (2C) (AID 1645877). Also: nearly all actives have a fitted effect of over 70% in size.
Test [5] has as its target Cytochrome P450 2D6 (Homo sapiens) (UniProt P10635). The experiment in a line: Cytochrome P450 family 2 subfamily D member 6 (CYP2D6) small molecule antagonists: luciferase biochemical (cell-free) qHTS assay (AID 1645840; active = well fitted curve in the direction sought with a large enough effect in the repeat runs; an effect the other way counts as inactive or inconclusive; also: potency is read from the fitted curve at half-maximal effect; nearly all actives have a fitted effect of over 55% in size). The method, boiled down: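 P450-Glo CYP2D6 system: proluciferin substrate converted by enzyme to luciferin, read by luminescence proportional to activity. Enzyme-substrate mix with compound 10 min at room temperature, then NADPH regeneration 1 h before detection reagent.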

Test [6] has as its target Cytochrome P450 2C9 (Homo sapiens) (UniProt P11712). The experiment in a line: Cytochrome P450 family 2 subfamily C member 9 (CYP2C9) small molecule antagonists: luciferase biochemical (cell-free) qHTS assay (AID 1645842; active = well fitted curve in the direction sought with a large enough effect in the repeat runs; an effect the other way counts as inactive or inconclusive; also: series mostly up to about 57 µM; nearly all actives have a fitted effect of over 55% in size). Summed up:
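P450-Glo CYP2C9 system: proluciferin substrate with enzyme in mix containing 0.4% BSA, 10 min at room temperature, then NADPH regeneration solution added and incubated 1 h at 37C. Detection reagent stopped reaction; luminescence read after 20 min as RLU.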

Calcium and integrin-binding protein 1 (Homo sapiens), sequence (Q99828 whole entry, looked up): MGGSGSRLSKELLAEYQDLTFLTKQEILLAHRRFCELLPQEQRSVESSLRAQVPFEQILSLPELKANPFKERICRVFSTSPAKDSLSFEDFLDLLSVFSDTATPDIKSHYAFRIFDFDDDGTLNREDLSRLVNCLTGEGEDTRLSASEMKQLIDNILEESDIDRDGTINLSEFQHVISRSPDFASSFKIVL
Cytochrome P450 2C9 (Homo sapiens), sequence (P11712 whole entry, looked up): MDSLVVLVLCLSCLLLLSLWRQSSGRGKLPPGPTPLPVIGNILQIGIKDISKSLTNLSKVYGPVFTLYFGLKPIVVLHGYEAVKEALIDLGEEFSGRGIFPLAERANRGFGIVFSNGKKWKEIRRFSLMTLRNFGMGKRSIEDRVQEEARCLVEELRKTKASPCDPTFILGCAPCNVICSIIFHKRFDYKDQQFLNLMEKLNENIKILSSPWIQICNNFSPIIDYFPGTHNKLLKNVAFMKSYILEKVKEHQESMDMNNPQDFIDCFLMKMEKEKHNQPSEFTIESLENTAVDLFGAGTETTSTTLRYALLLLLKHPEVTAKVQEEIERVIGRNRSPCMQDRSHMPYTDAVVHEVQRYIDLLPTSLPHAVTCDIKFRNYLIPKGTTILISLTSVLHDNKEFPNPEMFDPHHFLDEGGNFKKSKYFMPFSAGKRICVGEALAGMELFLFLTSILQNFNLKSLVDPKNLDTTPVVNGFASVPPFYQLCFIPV
Cytochrome P450 2D6 (Homo sapiens), sequence (P10635 whole entry, looked up): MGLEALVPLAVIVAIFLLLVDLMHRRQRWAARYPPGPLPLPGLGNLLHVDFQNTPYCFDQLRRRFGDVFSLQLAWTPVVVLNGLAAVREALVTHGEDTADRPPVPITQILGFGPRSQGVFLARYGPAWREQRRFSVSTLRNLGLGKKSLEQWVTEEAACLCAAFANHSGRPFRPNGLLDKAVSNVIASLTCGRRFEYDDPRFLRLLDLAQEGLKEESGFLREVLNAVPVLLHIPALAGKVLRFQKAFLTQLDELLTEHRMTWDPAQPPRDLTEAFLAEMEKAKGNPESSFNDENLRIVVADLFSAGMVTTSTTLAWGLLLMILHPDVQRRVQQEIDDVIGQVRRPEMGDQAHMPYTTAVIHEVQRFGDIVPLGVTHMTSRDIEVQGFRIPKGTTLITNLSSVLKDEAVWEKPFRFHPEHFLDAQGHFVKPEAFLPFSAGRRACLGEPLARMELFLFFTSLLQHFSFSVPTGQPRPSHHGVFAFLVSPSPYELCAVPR

On to `COc1cc2ncn(-c3cc(OCc4ccccc4S(C)(=O)=O)c(C#N)s3)c2cc1OC`, for which the Potency entry in test [1], in test [2], in test [3] and in test [4] was “inactive” in each case.

`Cc1nc2c([nH]1)CCN(C(=O)c1ccc(NC(=O)c3ccccc3-c3ccccc3)cc1)c1ccccc1-2`: the Potency entry in test [1] and in test [6] was “inactive” in each case. For the same compound, the Potency in test [5] was 4.77 µM (active).

Turning to `O=C(O)CCC=CCC[C@@H]1[C@H](N2CCCCC2)[C@@H](O)C[C@@H]1OCc1ccc(-c2ccccc2)cc1`, the Potency result in test [1], in test [2], in test [3] and in test [4] was “inactive” throughout.
